The source of these data is PubChem BioAssay (Tox21).

Each structure is given as a SMILES string. Results filed as inconclusive are left out. Values without a mark were called inactive. Activity calls are given as the source filed them. Calls come from the whole dose curve.
% is set by controls: 0 for no effect and ±100 for the full control effect.

Peroxisome proliferator-activated receptor delta (Homo sapiens), sequence (Q03181 whole entry, looked up): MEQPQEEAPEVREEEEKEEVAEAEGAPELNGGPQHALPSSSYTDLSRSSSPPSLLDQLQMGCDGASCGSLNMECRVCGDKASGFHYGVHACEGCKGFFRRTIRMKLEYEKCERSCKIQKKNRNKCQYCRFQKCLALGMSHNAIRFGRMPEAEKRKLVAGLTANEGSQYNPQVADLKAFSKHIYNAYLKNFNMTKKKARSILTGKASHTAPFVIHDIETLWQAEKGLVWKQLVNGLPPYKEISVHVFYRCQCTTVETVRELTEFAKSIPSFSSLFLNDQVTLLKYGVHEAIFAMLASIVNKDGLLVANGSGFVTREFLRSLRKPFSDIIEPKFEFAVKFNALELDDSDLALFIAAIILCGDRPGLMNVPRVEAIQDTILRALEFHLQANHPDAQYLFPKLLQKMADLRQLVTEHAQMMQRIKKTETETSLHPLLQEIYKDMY

The assay addresses Peroxisome proliferator-activated receptor delta (Homo sapiens) (UniProt Q03181). Nature of the assay: qHTS assay to identify small molecule agonists of the peroxisome proliferator-activated receptor delta (PPARd) signaling pathway (AID 743212). The conditions noted are these: HEK293H PPARd-UAS-bla, beta-lactamase FRET ratio, 17 h; series mostly up to 62.6 µM. An excerpt: U.S. Tox21 Program National Center for Advancing Translational Sciences [NCATS] NIH Chemical Genomics Center [NCGC] U.S. Environmental Protection Agency [EPA] National Institutes of Environmental Health Sciences [NIEHS] National Toxicology Program [NTP] U.S. Food and Drug Administration [FDA] Tox21 Assay Overview: The peroxisome proliferator-activated receptors (PPARs) are lipid-activated transcription factors of the nuclear receptor superfamily with three distinct subtypes namely PPAR alpha, PPAR delta (PPARd) and PPAR gamma. All these subtypes heterodimerizes with Retinoid X receptor (RXR) and have different physiological functions. […] To identify the compounds that activate PPAR-delta signaling, GeneBLAzer PPAR delta UAS-bla HEK293H cell line (Invitrogen, Carlsbad, CA, USA) containing a beta-lactamase reporter gene under the control of an Upstream Activator Sequence (UAS) was used to screen the Tox21 compound library.
Tox21 Assay Protocol Summary: PPARd-bla cells were dispensed at 3000 cells/6uL/well in 1536-well black wall/clear bottom plates using a Multidrop Combi (Thermo Fisher Scientific, Waltham, MA) dispenser. After the assay plates were incubated at 37 C and 5% CO2 for 5 h, 23 nL of compounds dissolved in DMSO, positive controls or DMSO only was transferred to the assay plate by a Pintool station (Kalypsys, San Diego, CA). The assay plates were incubated at 37C for 17 h. After 1 uL of LiveBLAzerTM B/G FRET substrate was added using a Bioraptr Flying Reagent Dispenser (FRD) workstation (Beckman Coulter, Indianapolis, IN, USA), the plates were incubated at room temperature for 2 h, and fluorescence intensity was measured by an Envision plate reader (PerkinElmer, Shelton, CT).
(In general: In qHTS, concentration-response curves come from the screen itself.)
On to `CC(C)(N)C#N`, for which the outcome was inactive.
As for `COCCOC[C@H](CC1(C(=O)NC2CCC(C(=O)O)CC2)CCCC1)C(=O)Oc1ccc2c(c1)CCC2` (stereo not given in full), the outcome was inactive.
For the molecule `CCN(CC#N)c1cccc(C)c1`, the result was inactive.
Same read-out and setting: in the case of `C[C@@H]1C[C@H]2[C@@H]3C[C@H](F)C4=CC(=O)C(Cl)=C[C@]4(C)[C@@]3(F)[C@@H](O)C[C@]2(C)[C@@]1(O)C(=O)CO` it was “inactive”; in that of `O=C1CCCCCCCCCCCCCCO1`, “inactive”.
`NC(N)=NCCN1CCCCCCC1`: the activation was 3.33% [at 0.55 µM].
As for `CC(=O)C1CCCCC1=O` (stereo not given), the outcome was inactive.
As for `CC1=NN(c2cc(S(=O)(=O)O)ccc2Cl)C(=O)C1N=Nc1ccccc1` (stereo not given), the outcome was inactive.
`CC(CO)(CO)[N+](=O)[O-]`: the outcome was inactive.
`CC[C@H]1OC(=O)[C@H](C)[C@@H](O[C@H]2C[C@@](C)(OC)[C@@H](O)[C@H](C)O2)[C@H](C)[C@@H](O[C@@H]2O[C@H](C)C[C@H](N(C)C)[C@H]2O)[C@](C)(OC)C[C@@H](C)C(=O)[C@H](C)[C@@H](O)[C@]1(C)O`: the result was inactive.
With `C1CCC2(CCCCO2)OC1`, the outcome was inactive.
As to `Nc1ccn([C@@H]2O[C@H](CO)[C@@H](O)[C@@H]2O)c(=O)n1`, the outcome was inactive.
In the case of `C[C@H]1C[C@H]2[C@@H]3CCC4=CC(=O)C=C[C@]4(C)[C@H]3C(=O)C[C@]2(C)[C@@]1(O)C(=O)CO`, the result was inactive.
With `Cc1cccc(C)c1NC(=O)CC12CCCN1CCC2`, the result was inactive.
Turning to `CC(C)c1ccc2ncccc2c1`, the outcome was inactive.
As to `CCCCCC(C)N` (stereo not given), the outcome was inactive.
With `O=C(O)CCSCCC(=O)O`, the result was inactive.
Take `CC/C=C\CCOC(C)OCC` (stereo not given): the outcome was inactive.
For the molecule `CCOC(=O)COc1cc(-n2ncc(C(F)(F)F)c(C)c2=O)c(F)cc1Cl`, the outcome was inactive.
Still for that read-out and setting: in the case of `CCCCOC(=O)CCC(C)=O` it was “inactive”; in that of `CC(=O)c1ccccc1[N+](=O)[O-]`, “inactive”.
In the case of `CC1=CCC(O)(C(C)C)CC1` (stereo not given), the result was inactive.
Turning to `CCOc1c(N2CCOCC2)cnn(C)c1=O`, the outcome was inactive.
For `NC(=O)N[C@@H](CCC(=O)O)C(=O)O`, the outcome was inactive.
Still for that read-out and setting: to `CC1=C(C/C=C(\C)CCC[C@H](C)CCC[C@H](C)CCCC(C)C)C(=O)c2ccccc2C1=O` belongs “inactive”; to `CC[N+](C)(CC)CCOC(=O)C1c2ccccc2Oc2ccccc21`, “inactive”; to `CCCC(C)C(=O)OCC` (stereo not given), “inactive”.
Take `CCCCCCCCCCCCSC`: the outcome was inactive.
Take `CC(=O)Nc1ccc(OCC(O)CNC(C)C)cc1` (stereo not given): the outcome was inactive.
Regarding `CCOC(=O)CCC(=O)OCC`, the outcome was inactive.
Still for that read-out and setting: to `COCCOCC(OC)OC` belongs “inactive”.
With `CCCn1cc[n+](C)c1C`, the result was inactive.
On the same count and under the same terms, in the case of `Nc1ccncc1N` it was “inactive”.
Take `CCCOC(=O)CC`: the result was inactive.
On to `CCCc1nn(C)c2c(=O)[nH]c(-c3cc(S(=O)(=O)N4CCN(C)CC4)ccc3OCC)nc12`, for which the result was inactive.
With `CCOCC(C)O` (stereo not given), the outcome was inactive.
Consider `CO[C@@]1(NC(=O)C(C(=O)O)c2ccc(O)cc2)C(=O)N2C(C(=O)O)=C(CSc3nnnn3C)CO[C@@H]21` (stereo not given in full), for which the result was inactive.
Turning to `COC(=O)Nc1ccc(Cl)c(Cl)c1`, the outcome was inactive.
Consider `CCCCCCCC1CCCC1=O` (stereo not given), for which the outcome was inactive.
For `C[N+](C)(CCOc1ccccc1)Cc1cccs1`, the result was inactive.
